# Source: paper PMC4336329 (PLoS ONE, 2015)
# In all, about 310,000 compounds went through this assay and about 14,000 (4.5%) showed an effect of 50% or more. Effects have a minus sign here. The sample as a whole holds a higher share of strong results than the screen did.
# Biological target: human ether-à-go-go-related gene (hERG) potassium channel (human, UniProt Q12809)
# Assay: primary screen, population patch clamp on CHO cells stably expressing hERG; higher = less effect of the substance
# 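Note: peak tail current of the secondary pulse compared with the same well before compound.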
# human ether-à-go-go-related gene (hERG) potassium channel, sequence (Q12809 whole entry, looked up): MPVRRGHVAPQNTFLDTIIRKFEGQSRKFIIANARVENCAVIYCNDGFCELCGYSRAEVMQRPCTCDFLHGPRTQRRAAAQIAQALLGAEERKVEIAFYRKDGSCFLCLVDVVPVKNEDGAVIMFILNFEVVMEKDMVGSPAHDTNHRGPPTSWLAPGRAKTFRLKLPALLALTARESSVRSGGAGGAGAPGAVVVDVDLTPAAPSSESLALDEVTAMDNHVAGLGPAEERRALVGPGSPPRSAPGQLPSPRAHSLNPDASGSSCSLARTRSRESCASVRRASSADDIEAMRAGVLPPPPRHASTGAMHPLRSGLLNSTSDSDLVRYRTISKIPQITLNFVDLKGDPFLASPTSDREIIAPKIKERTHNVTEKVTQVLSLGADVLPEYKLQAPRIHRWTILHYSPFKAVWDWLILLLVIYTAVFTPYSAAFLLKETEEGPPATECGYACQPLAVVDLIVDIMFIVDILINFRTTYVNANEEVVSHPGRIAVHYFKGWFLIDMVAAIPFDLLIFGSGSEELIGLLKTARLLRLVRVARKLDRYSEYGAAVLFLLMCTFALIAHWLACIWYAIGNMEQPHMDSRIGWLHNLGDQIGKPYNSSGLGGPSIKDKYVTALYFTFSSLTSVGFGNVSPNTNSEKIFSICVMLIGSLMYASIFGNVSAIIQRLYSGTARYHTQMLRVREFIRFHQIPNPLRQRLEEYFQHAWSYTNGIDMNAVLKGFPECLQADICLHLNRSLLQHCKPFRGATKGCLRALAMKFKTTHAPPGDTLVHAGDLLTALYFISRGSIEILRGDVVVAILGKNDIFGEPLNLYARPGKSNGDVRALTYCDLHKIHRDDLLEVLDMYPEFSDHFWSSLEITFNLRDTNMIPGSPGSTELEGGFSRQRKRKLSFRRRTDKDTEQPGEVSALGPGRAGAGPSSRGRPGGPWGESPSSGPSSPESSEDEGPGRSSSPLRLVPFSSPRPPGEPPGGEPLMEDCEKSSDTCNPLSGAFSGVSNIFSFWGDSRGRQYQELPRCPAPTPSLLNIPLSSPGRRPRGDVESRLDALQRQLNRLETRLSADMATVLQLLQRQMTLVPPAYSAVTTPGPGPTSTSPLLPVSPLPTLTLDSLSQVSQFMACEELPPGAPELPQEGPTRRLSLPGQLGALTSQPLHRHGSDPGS
row,Compound,"hERG current change (%, negative = inhibition) at 10uM [%]"
1,O=C(Cn1cc2c(n1)CCCCC2)NC1CCCCCC1,0.992
2,O=C1NC(=O)N(c2ccc(Cl)cc2)C(=O)/C1=C\c1ccc(Sc2nc3ccccc3[nH]2)o1,-65.6
3,COc1cccc(CN2CCN(Cc3c(C)nn(C(C)C)c3C)CC2CCO)c1 (centres unmarked),-2.68
4,C=CCc1ccccc1OCC(O)CNC (centres unmarked),12
5,CCCN1CCN(CCCNC(=O)c2cc3c(=O)[nH]c4ccc(C)cc4c3s2)CC1,-29.5
6,CC1(C)CC(=O)C2=C(C1)Oc1ncn(CCCn3ccnc3)c(=N)c1C2c1ccccc1 (centres unmarked),-53.3
7,COc1ccc(NC(=O)CCCN2C(=O)CN(C)C2=O)c(OC)c1,-4.4
8,Nc1nc(CN2CCN(c3ccccc3F)CC2)nc(Nc2ccccc2)n1,-57.1
9,N=c1c(S(=O)(=O)c2ccc(Br)cc2)cc2c(=O)n3ccccc3nc2n1Cc1ccco1,7.31
10,COc1ccc(C(CNC(=O)c2cccc(S(=O)(=O)N3CCCCC3)c2)N2CCCC2)cc1 (centres unmarked),-43.8
11,Cc1cc(C)c(S(=O)(=O)Nc2ccc(OCC(=O)O)cc2)c(C)c1,6.93
12,O=C(COC(=O)c1ccccc1Br)Nc1ccccc1F,-21
13,N=c1c(C(=O)NCCc2ccccc2)cc2c(=O)n3ccccc3nc2n1CCCN1CCOCC1,-76.2
14,Cc1cc(C(=O)COC(=O)CN(C)S(=O)(=O)c2ccc(Cl)cc2)c(C)n1Cc1cccs1,-5.54
15,CCOC(=O)C1(CCCc2ccccc2)CCN(C(=O)c2ocnc2C)CC1,-56.1
16,O=C(CN1CCN(Cc2ccc3c(c2)OCO3)CC1)Nc1cc(S(=O)(=O)N2CCCC2)ccc1Cl,-18.8
17,O=S(=O)(c1ccc2c(c1)CCN2)N1CCOCC1,-2.2
18,CC(C)c1ccc(C(=O)NCCCN2CCOCC2)cc1,-5.2
19,COc1ccc(C=Nc2cccc3ncccc23)cc1,4.44

row,Compound,"hERG current change (%, negative = inhibition) at 10uM [%]"
1,O=C(COC(=O)CNC(=O)c1ccc(Cl)cc1)Nc1ncc(C(F)(F)F)cc1Cl,-31.8
2,CC(=O)NC(Cc1cccc(F)c1)C(=O)NC1CCN(c2nnnn2-c2ccccc2)CC1 (centres unmarked),-5.71
3,CCOc1ccc(S(=O)(=O)Nc2cccc(OC)c2)cc1,-25
4,CC(=O)c1ccc(Oc2cc(C)nc(N3CCOCC3)n2)cc1,-13.3
5,CCN(CC)S(=O)(=O)c1ccc(N2CCOCC2)c(NCC(=O)Nc2ccc(F)cc2)c1,12.3
6,Clc1ccc(-c2cc(C3CCNCC3)[nH]n2)cc1,-3.21
7,COc1cccc(CNC(=O)CCC2CCCN(C(=O)c3ccc(C)nc3)C2)c1 (centres unmarked),9.47
8,CCOC(=O)C1(Cc2cccc(OC)c2)CCN(Cc2cccn2-c2nccs2)CC1,-72
9,COc1ccc(C(=O)NCCc2ccc(C)cc2)cc1OC1CCN(C(C)=O)CC1,-4.05
10,O=C(NCCCn1ccnc1)c1cc(-c2ccncc2)nc2ccccc12,-56.3
11,O=C(Cc1ccc(Br)cc1)NC1CCN(Cc2ccccc2)CC1,-56
12,O=C(CSc1nc2c(c(=O)n1-c1ccc(Cl)cc1)SCC2)N1CCCC1,-17.4
13,Cc1c(C(=O)NCc2ccco2)oc2ccc(S(=O)(=O)N3CCC4(CC3)OCCO4)cc12,-19.7
14,COc1ccccc1/C=C(\C#N)C(=O)c1cccn1C,5.95
15,Cc1c(C(=O)N(C)C)c2ccc(Cl)cc2n1O,15.6
16,COc1ccc(Nc2cc(Nc3ccccc3)ncn2)cc1,11.5
17,Cc1ccc(-n2c(CC#N)n[nH]c2=S)c(C)c1,3.3
18,O=C(COC(=O)CSc1ccc([N+](=O)[O-])cc1)NCCc1ccccc1,5.52
19,O=C(CSc1nc2c(sc3ccccc32)c(=O)n1CCO)NCC1CCCO1 (centres unmarked),-3.42

row,Compound,"hERG current change (%, negative = inhibition) at 10uM [%]"
1,O=C(NC1CCN(Cc2ccccc2)CC1)c1c(F)cccc1F,-24.4
2,CC(=O)c1ccc(Nc2nc(C)cc(C)n2)cc1,4.62
3,Cc1ccc(N2CC(C(=O)N3CCCc4ccccc43)CC2=O)cc1 (centres unmarked),-18.8
4,CSc1ccc(CCNC(=O)c2ccc(CS(=O)Cc3ccccc3Cl)o2)cc1 (centres unmarked),-2.87
5,CN1CCN(C(=O)C2=C[C@@H](c3coc4ccccc4c3=O)C[C@@H](OCCCCO)O2)CC1,0.749
6,COc1ccc(N2CCN(C(=O)C3CCCN(S(=O)(=O)c4ccc(C)cc4)C3)CC2)cc1 (centres unmarked),-53.4
7,OC(COc1ccc2ccccc2c1)CN1CCN(c2ccc(F)cc2)CC1 (centres unmarked),-28
8,Cc1cc(C)c(C)c(OCC(=O)N2CCN(c3ccccn3)CC2)c1,-33.6
9,CCc1noc(C)c1C(=O)Nc1ccc(S(=O)(=O)N2CCCCC2)cc1,-7.54
10,O=c1cc(-c2ccc(O)cc2)oc2ccccc12,16.1
11,CSc1ccc(/C=C2\C(=N)N3N=C(CC(=O)N4CCOCC4)SC3=NC2=O)cc1,14.2
12,O=C(COc1ccc(Br)cc1)N1CCOCC1,-0.627
13,COc1ccc(/C=N/N2CCN(c3ccccc3OC)CC2)cc1OC,-19.7
14,Cn1c(SCC(=O)Nc2ccc(Cl)cc2F)nnc1-c1ccco1,-59.4
15,CCN1CN(CCc2ccccc2)CNC1=S,5.61
16,O=C(O)C1CCCCC1C(=O)NCCc1ccncc1 (centres unmarked),1.96
17,COc1ccc(NC(=O)CSCc2ccc([N+](=O)[O-])cc2)cc1OC,-17.5
18,COc1ccc(C(=O)C2CCN(C(=O)c3ccc(OC)cc3)CC2)cc1,-77.1
